Compounds with a hit are over-represented: about 0.9% of the library has one in this group of screens.
BioA inh: inhibitors of Mycobacterium tuberculosis BioA enzyme; purified M. tuberculosis BioA enzyme, plate reader; 0.096% of 360,000 active; inhibition, % at 9.99 µM; in the data active means inhibition above about 40%
FadD28 binding: M. tuberculosis FadD28 bisubstrate binding inhibition. FadD28 bisubstrate probe binding, fluorescence polarization. inhibition, % at 12.5 µM. 0.22% of 360,000 active. AID 588549; in the data active means inhibition above about 8.5%, passing the limit was not always enough
Rv3671c protease: Rv3671c (M. tuberculosis) protease inhibition; 0.048% of 320,000 active; inhibition, % at 5.96 µM; P9WHR9; in the data active means inhibition above about 38%;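 further: extracellular domain of Rv3671c used as enzyme; 0% = enzyme with DMSO and 100% = no enzyme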
Target sequence (P9WHR9 whole entry, looked up, the tested form may be a part): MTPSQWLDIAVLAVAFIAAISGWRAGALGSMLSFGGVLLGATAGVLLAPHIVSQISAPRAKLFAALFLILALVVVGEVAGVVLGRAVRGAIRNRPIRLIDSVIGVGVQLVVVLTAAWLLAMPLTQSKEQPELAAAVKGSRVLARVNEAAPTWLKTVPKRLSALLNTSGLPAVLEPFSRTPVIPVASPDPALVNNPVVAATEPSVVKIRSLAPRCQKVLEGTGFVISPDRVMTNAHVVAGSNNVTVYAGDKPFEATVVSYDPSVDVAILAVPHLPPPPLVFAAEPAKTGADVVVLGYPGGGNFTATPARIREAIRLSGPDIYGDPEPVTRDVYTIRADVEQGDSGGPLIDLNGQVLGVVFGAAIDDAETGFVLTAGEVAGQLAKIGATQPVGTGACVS
RecA intein inh: blocks M. tuberculosis RecA intein splicing; cell-free RecA intein splicing, fluorescence; inhibition, % (test concentration not listed); 0.75% of 290,000 active; P9WHJ3; in the data active means inhibition above about 30%;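 further: 0% = vehicle wells and 100% = reference inhibitor control wells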
Mtb UGM inh: inhibitors of M. tuberculosis UDP-galactopyranose mutase; P9WIQ1; purified UGM, fluorescence polarization probe displacement; inhibition, % at 10 µM; 0.06% of 320,000 active; in the data active means inhibition above about 10%, passing the limit was not always enough
TcdB inh: TcdB glycohydrolase inhibition; P18177; TcdB glycohydrolase enzymatic assay, plate reader; inhibition, % at 9.99 µM; 0.24% of 350,000 active; AID 652162; in the data active means inhibition above about 10%
GFP chromophore: counter-screen GFP chromophore formation inhibition. EC50, µM. AID 434968. 83% of 2,100 active. cell-free GFP chromophore formation, fluorescence. shares compounds with RecA intein inh; call rule not given here
* hit, by the source's call; · = no result given.

SMILES	BioA inh	FadD28 binding	Rv3671c protease	RecA intein inh	Mtb UGM inh	TcdB inh	GFP chromophore
COc1cccc(C(c2c(C)[nH]n(-c3ccccc3)c2=O)c2c(C)[nH]n(-c3ccccc3)c2=O)c1OC	0	-1	-169	94*	0	·	1.8*
N=c1c2c(-c3ccccc3)c(-c3ccccc3)n(Cc3ccco3)c2ncn1Cc1ccco1	21	-5	-3	47*	-1	·	14*
COc1ccccc1N1CCN(CC(=O)c2c(C)[nH]c3cc(C)ccc23)CC1	0	-4	-7	9	-1	·	>38
CC(C)NC(=O)N(C)C[C@@H]1OCCCC[C@@H](C)Oc2ccc(NS(=O)(=O)c3cn(C)cn3)cc2C(=O)N([C@H](C)CO)C[C@H]1C	11	·	·	·	·	0	·
CCc1nnc(NC(=O)c2nc(S(=O)(=O)Cc3ccc(C)cc3)ncc2Cl)s1	-1	1	5	76*	-2	0	20*
CCN(CC)C(=O)c1ccc2c(c1)C1C(Cl)C(Sc3ccccc3[N+](=O)[O-])CC1C(C(=O)O)N2 (stereo not given)	·	34*	6	36*	-1	·	23*
CC[n+]1ccccc1/C=C/c1ccc(N(C)C)cc1	-1	0	·	1	·	0	·
COC(=O)C[C@H]1CC[C@H]2[C@@H](COc3ccc(NC(=O)NCc4ccccc4)cc3C(=O)N2C)O1	·	·	·	·	·	1	·
N/C(Cc1cccc2ccccc12)=N\OC(=O)Cc1cccs1	·	-2	-8	22	0	·	·
Cc1nn2cc(-c3cccc(Cl)c3)cnc2c1Cl	1	1	-4	2	·	0	·
Cc1nn(-c2ccccc2)c(Cl)c1C1C(C#N)=C(N)Oc2c1c(C)nn2-c1ccccc1 (stereo not given)	-1	0	8	12	3	·	·
Cc1oc2c(c1C(=O)NCc1cccnc1)C(=O)c1ccccc1C2=O	·	·	-43	75*	1	·	0.62*
Cc1ccc(C(c2cc(Cl)c3cccnc3c2O)N2CCN(C)CC2)cc1 (stereo not given)	0	-4	5	75*	0	·	8.7*
CCc1nnc(NC(=O)c2nc(S(=O)(=O)Cc3cccc(C)c3)ncc2Cl)s1	-2	-3	-19	75*	1	1	16*
O=C(c1ccccc1F)N1CC[C@@H]2[C@H](CO)Nc3ccc(-c4ccccc4)cc3[C@@H]21	-1	·	·	·	·	0	·
CS(=O)(=O)c1nc([N+](=O)[O-])nn1CCCc1ccccc1	·	-3	-2	51*	-1	·	26*
COC(=O)CCCC1=CC2=CC(=O)C(C)(OC(=O)c3cnc4ccccc4n3)C(=O)C2=CO1 (stereo not given)	·	·	23	-6	6	·	·
O=C1c2[nH]nc(-c3ccccc3O)c2C(c2cccc(Cl)c2)N1Cc1ccco1 (stereo not given)	1	-6	-23	34*	-1	·	>38
COc1ccc(CC2=C(O)c3ccccc3C(=O)C2=O)cc1	1	1	-7	2	1	1	·
COc1cc2c(cc1OC)C(c1cc(Br)ccc1F)N(C(=O)CCl)CC2 (stereo not given)	1	-2	-7	86*	1	1	4.5*
CCCCCCCCCCCCCCCC[N+](C)(C)CC	23	19*	1	44*	1	2	17*
CCCC(=O)Nc1ccc2c(c1)OC[C@@H](C)N(C(=O)c1ccccn1)C[C@@H](C)[C@@H](OC)CN(C)C2=O	0	·	·	·	·	-6	·
COC(=O)c1[nH]c(=O)c2ccccc2c1O	-1	-3	-29	81*	3	·	15*
O=C(NC1CCCC1)N1CCCCN2[C@@H](CO)[C@H](c3ccc(-c4ccccc4)cc3)[C@@H]2C1	1	·	·	·	·	1	·
CCC(=O)N1CC2(CCN(C(=O)c3cccnc3)CC2)c2c([nH]c3cc(OC)ccc23)[C@@H]1CO	·	·	·	·	·	0	·
SMILES	BioA inh	FadD28 binding	Rv3671c protease	RecA intein inh	Mtb UGM inh	TcdB inh	GFP chromophore
CN(C)S(=O)(=O)c1cc(NC(=O)CSc2cccc[n+]2[O-])ccc1Cl	0	0	-9	·	2	1	·
Nc1scc2c(C(=O)N/N=C/c3ccc(Cl)cc3)nn(-c3ccccc3)c(=O)c12	-1	-3	-11	63*	-2	·	16*
COc1ccccc1-c1cn[nH]c(=S)n1	-1	-2	0	35*	3	·	>38
Cc1[nH][nH]c(=O)c1C(c1ccc(N(C)C)c(Br)c1)c1c(C)[nH][nH]c1=O	·	0	-8	97*	5	-1	0.47*
CN1CCN(C2=C(Cl)C(=O)C(c3cnc(N4CCCCC4)s3)=C(Cl)C2=O)CC1	1	3	-7	83*	-2	·	3.7*
O=C(OCn1ncc(Cl)c(Cl)c1=O)c1cccc(C(F)(F)F)c1	-3	-1	-26	94*	0	·	1.6*
C[C@@H]1CCCCO[C@H](CN(C)C(=O)NC2CCCCC2)[C@H](C)CN([C@H](C)CO)C(=O)c2cc(NC(=O)c3ccccc3)ccc2O1	-5	·	·	·	·	·	·
CCOC(=O)c1ccc(N2N=C(C)/C(=C/C=C/c3ccco3)C2=O)cc1	-2	0	2	-1	-1	·	·
O=C(C1CC1)N1CCCCN2[C@H](CO)[C@@H](c3ccc(C#CC4CC4)cc3)[C@H]2C1	-2	·	·	·	·	-1	·
CC(C)CC(=O)NNC(=S)Nc1ccc(S(N)(=O)=O)cc1	2	-1	-10	-2	-1	0	·
CN1CCN(C(=O)C[C@@H]2C[C@H]3c4cc(NC(=O)Nc5ccc(F)cc5)ccc4O[C@H]3[C@@H](CO)O2)CC1	-1	·	·	·	·	-1	·
C[C@H](CO)N1C[C@H](C)[C@@H](CN(C)C(=O)Nc2ccc3c(c2)OCO3)Oc2ccc(NC(=O)CCN3CCOCC3)cc2CC1=O	0	·	·	·	·	-2	·
COc1cc(C2(c3ccc(O)c(OC)c3)C(=O)Nc3c(Br)cc(Br)cc32)ccc1O	4	-5	0	49*	4	-2	12*
Cc1[nH]nc2c1C(c1ccsc1)C(C#N)=C(N)O2 (stereo not given)	-1	-3	4	83*	-2	·	39*
COc1cccc(OC(=O)CSc2nnc(-c3ccccc3Br)o2)c1	·	-2	0	74*	2	·	26*
N#C/C(=N\Nc1ccc(S(=O)(=O)N2CCc3ccccc32)cc1)C(N)=S	4	46*	17	31*	0	1	32*
CSc1nc(=S)n(-c2ccc([N+](=O)[O-])cc2)c(C)c1C(C)=O	15	-3	-2	35*	2	1	>38
O=c1[nH]c(Nc2ccccn2)cc2ccccc12	0	-2	-37	72*	-1	0	>38
COc1cccc(-c2[nH]nc3c2C(c2ccoc2)C(C#N)=C(N)O3)c1 (stereo not given)	-3	0	-6	82*	2	·	9.8*
C[C@@H]1CN([C@@H](C)CO)C(=O)c2cccc(NC(=O)Nc3ccc(F)cc3)c2O[C@H]1CN(C)Cc1ccc(C(=O)Nc2ccccc2N)cc1	·	·	·	·	·	-1	·

Compound activity (PubChem BioAssay)
